From PubChem
RMI-FANCM inh: RMI-FANCM interaction inhibition. AID 1159607. Fluorescence polarization, RMI core complex with F-MM2 peptide; active compounds read low. FP signal (polarization) at 33 µM. 70,000 compounds, 0.58% hits; in the data active = FP signal below about 40
A number is an active result; ! = a repeat was not active. Many of the other results were omitted from the sample, so hits are more common in it than they were.

How did c1ccc(-c2csc(-c3ccc(-c4ccccn4)s3)n2)cc1 do in these assays?
RMI-FANCM inh: inactive

Results for Cc1nn(C2CCS(=O)(=O)C2)c2nc(-c3cccs3)cc(C(=O)N3CCc4ccccc43)c12 (stereo not drawn) ?
RMI-FANCM inh: inactive

Results for O=C(Cn1ncn2nc(-c3ccccc3)cc2c1=O)N1CCCC1 ?
RMI-FANCM inh: inactive

Results for O=C(/C=C/c1ccco1)c1c(-c2ccccc2)c2cc(Cl)ccc2[nH]c1=O ?
RMI-FANCM inh: 0

What do the screens show for `OCCN/N=C\c1cc(Cl)cc(Cl)c1O`?
RMI-FANCM inh: inactive

Results for Cc1nccc(-c2sc(-c3cccs3)nc2C)n1 ?
RMI-FANCM inh: inactive

Results for Oc1ccccc1/C=N\NC(=S)NC1CC2C=CC1C2 (stereo not drawn) ?
RMI-FANCM inh: inactive

How did O=C(CSCCS(=O)(=O)c1ccc(Cl)cc1)Nc1ccccc1Cl do in these assays?
RMI-FANCM inh: inactive

What do the screens show for `Cc1n[nH]c(C)c1-c1ncccc1[N+](=O)[O-]`?
RMI-FANCM inh: inactive

What do the screens show for `COc1ccc(-c2cc(-c3ccc(Cl)cc3)nc3sc(C(=O)NCCc4ccccc4)c(N)c23)cc1`?
RMI-FANCM inh: -12

What do the screens show for `N#Cc1cc2ccccc2oc1=O`?
RMI-FANCM inh: inactive

What do the screens show for `C=Cc1c(C)c2cc3[nH]c(cc4nc(cc5nc(cc1[nH]2)C(C)=C5CCC(=O)O)C(CCC(=O)O)=C4C)c(C)c3C=C`?
RMI-FANCM inh: inactive

What do the screens show for `COc1ccc(F)cc1S(=O)(=O)NCCn1ncc2c(N3CCOCC3)ncnc21`?
RMI-FANCM inh: inactive

Results for CC1(C)C2CCC1(C)C(NS(=O)(=O)c1ccc(F)cc1)C2 (stereo not drawn) ?
RMI-FANCM inh: inactive

How did O=C(Nc1nc(-c2cccs2)c(C(=O)C(F)(F)F)s1)c1cc(-c2ccccc2)nc2ccccc12 do in these assays?
RMI-FANCM inh: 19

What do the screens show for `Fc1cccc(Cl)c1CN1CCN(CCCNc2nccc(C(F)(F)F)n2)CC1`?
RMI-FANCM inh: inactive

Results for O=C(CN1CCN(Cc2nc(-c3ccco3)cs2)CC1)N1CCCC1 ?
RMI-FANCM inh: 40

What do the screens show for `COc1ccc(Oc2ccc([N+](=O)[O-])cc2-c2nc(CS(=O)(=O)C(C)(C)C)no2)cc1`?
RMI-FANCM inh: inactive

Results for Cn1c(=NC(=O)c2ccc3ncsc3c2)sc2cc(Br)ccc21 ?
RMI-FANCM inh: inactive

Results for CCOC(=O)Nc1ccccc1NC(=O)OCC ?
RMI-FANCM inh: inactive

Results for COC(=O)c1ccc(Nc2nc(N3CCCC3)nc(N3CCCC3)n2)cc1 ?
RMI-FANCM inh: inactive

How did O=C(CS(=O)(=O)c1ccccc1)Nc1ccccc1-c1nc2ccccc2s1 do in these assays?
RMI-FANCM inh: inactive

How did Cc1c(O)ccc2c(CN3CCCCC3)cc(=O)oc12 do in these assays?
RMI-FANCM inh: 18

How did CC1CCCN(C(=O)C(=O)c2cn(CC(=O)N3CCCC3)c3ccccc23)C1 (stereo not drawn) do in these assays?
RMI-FANCM inh: inactive

Results for O=C1NN=CC1CCCN=Cc1cc(Cl)cc(Cl)c1O (stereo not drawn) ?
RMI-FANCM inh: 24

How did CCOC(=O)c1cnc2cc(C(F)(F)F)ccc2c1Nc1ccc(S(=O)(=O)N(C)C)cc1 do in these assays?
RMI-FANCM inh: inactive

How did N#Cc1c(N)nc2c(c1-c1ccc(Cl)cc1)CCCC2 do in these assays?
RMI-FANCM inh: inactive

What do the screens show for `COc1ccc(C)cc1S(=O)(=O)N1CCCC(c2nnc(CC(C)(C)C)o2)C1` (stereo not drawn)?
RMI-FANCM inh: inactive

What do the screens show for `CC1CC(C)CN(S(=O)(=O)c2cc3c4c(c2)CCC(=O)N4CCC3)C1` (stereo not drawn)?
RMI-FANCM inh: inactive

How did Cc1ccccc1-c1ccc(N2CCN(C(=O)Nc3cccs3)CC2)nn1 do in these assays?
RMI-FANCM inh: inactive

How did N#C/C(=C\Nc1ccc(S(=O)(=O)NC(N)=O)cc1)c1nc(-c2ccc(Cl)cc2)cs1 do in these assays?
RMI-FANCM inh: 15

What do the screens show for `COc1ccc(Cl)cc1S(=O)(=O)N1CCN(c2ccc(-c3ccncc3)nn2)CC1`?
RMI-FANCM inh: 27

Results for OCCN=Cc1cc(Cl)cc(Cl)c1O ?
RMI-FANCM inh: inactive

Results for Cc1ccc(S(=O)(=O)c2nc(Cc3ccccc3)oc2N2CCCCC2)cc1 ?
RMI-FANCM inh: inactive

What do the screens show for `CCOc1cccc2c1Oc1[nH]c(-c3cccc(OC)c3O)nc(=S)c1C2`?
RMI-FANCM inh: 12

How did CC(C)(C)NC(=O)C(=O)NCCCCN1CCOC(c2ccccc2)C1 (stereo not drawn) do in these assays?
RMI-FANCM inh: inactive

What do the screens show for `COc1ccc(N=Nc2cc(C)c(O)c(CN3CCCCC3)c2)cc1`?
RMI-FANCM inh: inactive

How did Cc1occc1-c1nc2s/c(=C\c3ccc(-c4cccc(C(F)(F)F)c4)o3)c(=O)n2n1 do in these assays?
RMI-FANCM inh: 16

How did Cc1nc(-c2ccccc2)sc1-c1nc(-c2ccc([N+](=O)[O-])o2)no1 do in these assays?
RMI-FANCM inh: inactive

What do the screens show for `O=C(c1ccc(Br)o1)N1CCOCC1`?
RMI-FANCM inh: inactive

Results for COC(=O)c1ccc2nc(NC(=O)c3cc(-c4cccs4)nc4ccccc34)sc2c1 ?
RMI-FANCM inh: inactive

Results for Cc1cccc(-c2nc3scc(CCN)n3n2)c1 ?
RMI-FANCM inh: inactive

Results for CCOC(=O)c1sc(N/N=C\c2ccccc2Cl)c2c1CC(C)(C)CC2=O ?
RMI-FANCM inh: inactive

What do the screens show for `CCOc1ccccc1CN1C(=O)C(NC(C)=O)c2cc(C)cc(C)c21` (stereo not drawn)?
RMI-FANCM inh: inactive

What do the screens show for `O=C(NNC(=O)c1ccc(=O)n(Cc2ccccc2)c1)c1cccc(C(F)(F)F)c1`?
RMI-FANCM inh: inactive

How did CS(=O)(=O)c1ncc(Cl)cn1 do in these assays?
RMI-FANCM inh: inactive

Results for FC(F)(F)c1cccc(-c2nc3c(Cl)cc(C(F)(F)F)cn3n2)c1 ?
RMI-FANCM inh: inactive

What do the screens show for `CC1CCCCN1C(=O)C12CCC(C)(/C(=N\O)C1)C2(C)C` (stereo not drawn)?
RMI-FANCM inh: 25

What do the screens show for `Cc1ccc(NC(=O)CSc2nnc(NC(=O)c3ccc(S(=O)(=O)N4CCOCC4)cc3)s2)cc1Cl`?
RMI-FANCM inh: inactive

Results for COc1cc(C(=O)Nc2nnc(-c3ccc4c(c3)OCO4)o2)cc(OC)c1OC ?
RMI-FANCM inh: 33

How did CCN1CCCC1CNC(=O)c1cc(S(N)(=O)=O)ccc1OC (stereo not drawn) do in these assays?
RMI-FANCM inh: 2!

Results for Cc1cc(=O)[nH]c(-n2nc(C)c(CCC(=O)O)c2C)n1 ?
RMI-FANCM inh: inactive

Results for CC(C)N1CCN(C(=O)c2ccccc2C(=O)O)CC1 ?
RMI-FANCM inh: inactive

How did CO/N=C(/C(=O)N[C@@H]1C(=O)N2C(C(=O)O)=C(C[N+]3(C)CCCC3)CS[C@H]12)c1csc(N)n1 do in these assays?
RMI-FANCM inh: inactive

How did O=C(Nc1cccc2c1C(=O)c1ccccc1C2=O)c1ccc([N+](=O)[O-])cc1 do in these assays?
RMI-FANCM inh: inactive

Results for CCOc1ccc(NC(=O)CC2Sc3ccc(C(F)(F)F)cc3NC2=O)c([N+](=O)[O-])c1 (stereo not drawn) ?
RMI-FANCM inh: inactive

Results for Cc1ccc(N(C)S(=O)(=O)c2c(-c3ccccc3)csc2C(=O)NCc2ccccn2)cc1C ?
RMI-FANCM inh: inactive

How did CCOC(=O)C1CN(C2CCCCC2)C(=O)C1=O (stereo not drawn) do in these assays?
RMI-FANCM inh: inactive

What do the screens show for `Cc1ccc(=O)n(S(=O)(=O)c2ccc(F)cc2F)n1`?
RMI-FANCM inh: inactive

What do the screens show for `Oc1c(Cl)cc(Cl)cc1/C=N\NC(=S)Nc1cc(C(F)(F)F)cc(C(F)(F)F)c1`?
RMI-FANCM inh: inactive

What do the screens show for `N#CCCN1CCN(C2=NC(=O)/C(=C\c3ccc(-c4cccc(C(F)(F)F)c4)o3)S2)CC1`?
RMI-FANCM inh: inactive

Results for CCOc1ccc(-c2noc(CSc3nc4ccsc4c(=O)n3C3CC3)n2)cc1 ?
RMI-FANCM inh: 39

How did O=C(NCCn1ncc2c(=O)n(Cc3cccc(Cl)c3)cnc21)c1cccc(Cl)c1 do in these assays?
RMI-FANCM inh: inactive
